Records with an inconclusive call do not appear. Active and inactive are the calls of the source. The calls were made as follows: active = hit-call score of the fitted dose curve at least 0.9, where 1 is the maximum; inconclusive = response in the unintended direction; inactive = score below 0.9.
The molecules below were run on rainbow trout Peroxisome Proliferator-activated Receptor gamma (PPARg), gene 110528708 (assay: ATG_rtPPARg_EcoTox2: Attagene TRANS-FACTORIAL EcoTox-2 HepG2 Assay for rainbow trout Peroxisome Proliferator-activated Receptor gamma (PPARg)).
Procedure: ATG_EcoTox2 is a cell-based, multiplexed assay created by modifying the existing Attagene TRANS-FACTORIAL system to include a panel of nuclear receptors from some or all the following species: human (Homo sapiens), african clawed frog (Xenopus laevis), rainbow trout (Oncorhynchus mykiss), japanese medaka (Oryzias latipes), and zebrafish (Danio rerio). The ECOTOX2-FACTORIAL format uses HepG2, a human liver cell line, with measurements taken at 24 hours after chemical dosing in a 24-well plate. ATG_rtPPARg_EcoTox2 is one of 29 assay components calculated in the ATG_EcoTox2 assay. It is designed to make measurements of mRNA induction, a form of inducible reporter, as detected with fluorescence intensity signals by Reverse transcription polymerase chain reaction (RT-PCR) and Capillary electrophoresis technology.The assay endpoint ATG_rtPPARg_EcoTox2 was analyzed in the positive analysis fitting direction relative to DMSO as the negative control and baseline of activity. Using a type of inducible reporter, measures of mRNA for gain-of-signal activity can be used to understand the reporter gene at the transcription factor-level as they relate to the gene PPARg. Furthermore, this assay endpoint can be referred to as a primary readout, because this assay has produced multiple assay endpoints where this one serves a reporter gene function. To generalize the intended target to other relatable targets, this assay endpoint is annotated to the nuclear receptor intended target family, where the subfamily is non-steroidal.
Human liver HepG2 cells are transiently transfected with multiple reporter transcription units (MRTUs) in 6-well plates using FuGene 6 reagent (Roche; 3 ml FuGene/1 mg DNA). The MRTU constructs are regulated by a cis-regulating element (promoter). Each RTU expresses a GAL4-UAS that regulates the transcription of a nearby target reporter gene sequence. A major difference between the CIS and TRANS system is that in CIS activities of endogenous TFs are measured, whereas the TRANS assay evaluates changes in activities of exogenous, chimeric NR-Gal4 proteins. […] At the end of 24 hour incubation, total RNA was isolated using TriZol reagent (Invitrogen). The isolated RNA is then reverse-transcribed using oligo(dT) primer and Mo-MLV reverse transcriptase (Invitrogen) with DNAse I (Ambion) treatment for 30 min. The one-tenth of the produced cDNA was amplified by PCR using Taq DNA polymerase (Invitrogen) and two reporter sequence-specific primers. […] The fragments were purified using Qiaquick PCR columns (Qiagen), analyzed on an ABI 3130xL genetic analyzer (Applied Biosystems) with peak positions identified by using a set of X-rhodamine (ROX)-labeled MapMarker1000 molecular weight standards (BioVentures). […]

SMILES	outcome
CC(C)OC(=O)C(C)(C)Oc1ccc(C(=O)c2ccc(Cl)cc2)cc1	inactive
CC(C)(Oc1ccc(Cl)cc1)C(=O)O	inactive
Cc1ccc(C)c(OCCCC(C)(C)C(=O)O)c1	inactive
C[C@]12C=CC(=O)C=C1CC[C@@H]1[C@@H]2C(=O)C[C@@]2(C)[C@H]1CC[C@]2(O)C(=O)CO	inactive

— PubChem BioAssay AID2284352 (EPA ToxCast)
